# Test results taken from PubChem BioAssay (Tox21).
# Where “and” joins values, the source holds several entries; their conditions need not be identical. Equal values may be shown once. Inconclusive results are not listed. Where a call stands in place of a potency, no number is given. Some compounds were tested as several samples or in several runs, with calls that do not always agree. Calls of active or inactive are those of the source. Unless noted, calls follow the shape of the dose curve; as a rule, active = well fitted curve in the direction sought with a large enough effect in the repeat runs; inconclusive = weak or mixed curves; inactive = no such curve, though single readings can be large; an effect the other way counts as inactive or inconclusive.
# What was measured:
# [1] = qHTS assay to identify small molecule antagonists of the estrogen receptor alpha (ER-alpha) signaling pathway using the BG1 cell line in the presence of 0.1 nM 17-beta-estradiol - cell viability counter screen (AID 1259241); also: nearly all actives have a fitted effect of over 40% in size; also: potency is read from the fitted curve at half-maximal effect
# Outline: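 The cell line endogenously expresses full-length ER-alpha and carries four EREs driving luciferase. Cells are cultured 5 days hormone-free, treated 22 hr with compounds and 0.1 nM estradiol, then viability is read by fluorescence.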
# [2] = qHTS assay to identify small molecule antagonists of the androgen receptor (AR) signaling pathway using the MDA cell line in the presence of 0.5 nM R1881 - cell viability counter screen (AID 1259242); also: nearly all actives have a fitted effect of over 45% in size; also: potency is read from the fitted curve at half-maximal effect
# Outline: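 Live-cell protease fluorescence, CellTiter-Fluor, 30 min at 37C. Cells: MDA-kb2, 3,000/well, preincubated 5 hr. Compounds plus 0.5 nM R1881 final, 16 hr, 37C, 0% CO2.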
# [3] = target: Estrogen receptor (Homo sapiens) (UniProt P03372); assay: qHTS assay to identify small molecule antagonists of the estrogen receptor alpha (ER-alpha) signaling pathway using the BG1 cell line in the presence of 0.1 nM 17-beta-estradiol (AID 1259244); also: nearly all actives have a fitted effect of over 50% in size; also: potency is read from the fitted curve at half-maximal effect
# Outline: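 Luminescence after ONE-Glo (30 min, room temperature) measured ERE-luciferase activity in VM7Luc4E2 cells treated 22 h with compound and 0.1 nM final 17beta-estradiol as stimulator.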
# [4] = qHTS assay to identify small molecule phospholipidosis (PLD) inducers (AID 1259344; active = well fitted curve in the direction sought with a large enough effect; an effect the other way counts as inactive or inconclusive)
# Outline: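 Image-based: LipidTOX Red pit count/intensity per well and per cell; HepG2, 24 h compound at 37 C, PFA fixation, Hoechst counterstain.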
# [5] = qHTS assay to identify small molecule HDAC inhibitors (AID 1259364); also: potency is read from the fitted curve at half-maximal effect;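 also: wild-type HCT-116 cells with endogenous class I/II HDAC activity; nearly all actives have a fitted effect of over 45% in size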
# Outline: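 HCT-116 (wild type), 1,500 cells/well, overnight; compound 2 hr 37C 5% CO2; HDAC-Glo I/II reagent 30 min RT; luminescence readout.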
# [6] = qHTS assay to identify small molecule HDAC inhibitors - cell viability counter screen (AID 1259365); also: nearly all actives have a fitted effect of over 50% in size; also: potency is read from the fitted curve at half-maximal effect
# Outline: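 Viability readout: CellTiter-Glo luminescence. Wild-type HCT-116 cells, 2hr compound treatment following overnight attachment at 37 C.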
# [7] = qHTS assay to identify small molecule agonists of the sonic hedgehog signaling (Shh) pathway - cell viability counter screen (AID 1259366); also: nearly all actives have a fitted effect of over 50% in size; also: potency is read from the fitted curve at half-maximal effect
# Outline: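 Viability measured fluorometrically (CellTiter-Fluor, 1hr, 37C) in 3T3 Gli1-Luc reporter cells after 23hr compound exposure within a 24hr incubation at 37C/5% CO2.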
# [8] = qHTS assay to identify small molecule antagonists of the sonic hedgehog signaling (Shh) pathway - cell viability counter screen (AID 1259367); also: nearly all actives have a fitted effect of over 55% in size; also: potency is read from the fitted curve at half-maximal effect
# Outline: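 Tox21 library chemicals were tested on a Gli1-Luc NIH/3T3 clone (2,000 cells/well) stimulated by conditioned medium; viability was quantified as fluorescence from CellTiter-Fluor reagent added at 23 hr.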
# [9] = qHTS assay to identify small molecule agonists of the sonic hedgehog signaling (Shh) pathway (AID 1259368; calls by dose curve;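 also: NIH/3T3-derived 3T3Gli1-Luc cells carrying a stable Gli1-driven firefly luciferase reporter; series mostly up to about 92 µM; nearly all actives have a fitted effect of over 15% in size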)
# Outline: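 Read-out: firefly luciferase luminescence from a Gli1 response element reporter stably integrated in NIH/3T3-derived 3T3Gli1-Luc cells, measured 30 min at room temperature after reagent addition. Compound exposure lasted 24 hr at 37 C, 5% CO2.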
# Estrogen receptor (Homo sapiens), sequence (P03372 whole entry, looked up): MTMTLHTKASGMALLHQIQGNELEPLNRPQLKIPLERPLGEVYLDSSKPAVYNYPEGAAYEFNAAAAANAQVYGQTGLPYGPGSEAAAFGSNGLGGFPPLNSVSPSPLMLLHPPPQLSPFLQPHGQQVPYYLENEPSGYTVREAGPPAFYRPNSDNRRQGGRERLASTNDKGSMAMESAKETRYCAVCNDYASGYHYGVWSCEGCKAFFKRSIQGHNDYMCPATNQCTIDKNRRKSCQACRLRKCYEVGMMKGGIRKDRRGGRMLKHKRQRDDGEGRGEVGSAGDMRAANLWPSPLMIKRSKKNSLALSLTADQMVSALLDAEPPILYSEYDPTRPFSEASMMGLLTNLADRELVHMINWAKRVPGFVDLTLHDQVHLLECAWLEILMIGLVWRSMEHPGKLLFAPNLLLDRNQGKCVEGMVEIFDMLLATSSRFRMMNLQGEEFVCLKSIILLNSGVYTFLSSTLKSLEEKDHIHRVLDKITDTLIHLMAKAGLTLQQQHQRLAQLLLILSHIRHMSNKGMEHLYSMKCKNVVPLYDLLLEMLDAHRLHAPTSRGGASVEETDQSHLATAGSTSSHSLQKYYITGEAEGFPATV
Compound,Potency [1],Potency [2],Potency [3],Potency [4],Potency [5],Potency [6],Potency [7],Potency [8],Potency [9]
CC(=O)O[C@]1(C(C)=O)CC[C@H]2[C@@H]3C[C@H](C)C4=CC(=O)CC[C@]4(C)[C@H]3CC[C@@]21C,inactive,inactive,inactive,inactive,inactive,inactive,inactive,inactive,inactive
O=C(O)c1cc(Cl)cc(Cl)c1,inactive,inactive,inactive,–,inactive,inactive,inactive,inactive,inactive
CC[C@]1(O)C[C@@H]2CN(CCc3c([nH]c4ccccc34)[C@@](C(=O)OC)(c3cc4c(cc3OC)N(C)[C@H]3[C@@](O)(C(=O)OC)[C@H](OC(C)=O)[C@]5(CC)C=CCN6CC[C@]43[C@@H]65)C2)C1,1.88 µM (active),inactive,–,inactive,inactive,inactive,11.9 µM (active),29.8 nM (active),inactive
CCCCOCCOC(=O)c1ccccc1C(=O)OCCOCCCC,inactive,inactive,47.5 µM (active) and inactive,–,inactive,inactive,inactive,53.3 µM (active) and inactive,inactive
Cc1ccnc2c1NC(=O)c1cccnc1N2C1CC1,inactive,inactive,–,inactive,inactive,inactive,inactive,inactive,inactive
CO[Si](OC)(OC)c1ccccc1,inactive,inactive,inactive,–,inactive,inactive,inactive,inactive,inactive
NNCCc1ccccc1,inactive,inactive,–,inactive,inactive,inactive,inactive,inactive,–
Cc1cc(C2(c3cc(C)c(O)cc3C)OS(=O)(=O)c3ccccc32)c(C)cc1O,21.7 µM (active) and 15.4 µM (active),24.3 µM (active) and 15.4 µM (active),inactive,–,inactive,inactive,24.3 µM (active) and 12.2 µM (active),27.3 µM (active) and 13.7 µM (active),inactive
NC12CC3CC(CC(C3)C1)C2,inactive,inactive,–,inactive,inactive,inactive,inactive,inactive,inactive
CCn1c2ccccc2c2cc(N)ccc21,inactive,inactive,inactive,–,inactive and 27.3 µM (active),inactive,inactive,inactive,inactive
CN(C)c1ccc(C(=C2C=CC(=[N+](C)C)C=C2)c2ccccc2)cc1,30.6 µM (active) and 15 µM (active),27.3 µM (active) and 2.98 µM (active),–,inactive,24.3 µM (active) and inactive and 13.3 µM (active),61.1 µM (active) and inactive,4.73 µM (active) [middle of 4 runs],2.98 µM (active) [middle of 4 runs],inactive
